From PubChem BioAssay (EPA / NIEHS) come the findings set out here.

Holding throughout (conditions): primary human HUVEC with PBMC; actives raise or lower the signal
Read-out in experiment [1]: Monocyte Chemoattractant Protein-1 (MCP1), CCL2 (gene 6347)
Put plainly: BSK_LPS_MCP1: BioMAP Diversity Plus: LPS Assay for Monocyte Chemoattractant Protein-1 (MCP1) Biomarker Activity (AID 2283081).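 On AC50: secreted MCP-1 protein quantified by ELISA in culture supernatant.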 The procedure, abridged: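 ELISA read-out of MCP-1 after 24 h chemical dosing of a human umbilical vein endothelial cell/peripheral blood mononuclear cell co-culture stimulated with LPS. Gain or loss of signal fitted relative to DMSO controls.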

The nature of experiment [2]: BSK_LPS_PGE2: BioMAP Diversity Plus: LPS Assay for Prostaglandin E2 (PGE2) Biomarker Activity (AID 2283082). The procedure, abridged: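 Endpoint derived from bidirectional curve fitting versus DMSO of ELISA-measured PGE2 in LPS-stimulated human primary vascular co-culture (HUVEC with PBMC) harvested at 24 h.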
Read-out in experiment [3]: Macrophage colony-stimulating factor (MCSF), CSF1 (gene 1435)
Put plainly: BSK_LPS_MCSF: BioMAP Diversity Plus: LPS Assay for Macrophage colony-stimulating factor (MCSF) Biomarker Activity (AID 2283083). Put shortly:
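HUVEC + PBMC co-culture (human primary), 24 h post-dose; M-CSF by ELISA; gain/loss of signal fitted bidirectionally vs DMSO baseline.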

Read-out in experiment [4]: Tumor necrosis factor (Homo sapiens) (UniProt P01375)
Put plainly: BSK_LPS_TNFa: BioMAP Diversity Plus: LPS Assay for Tumour Necrosis Factor alpha (TNFa) Biomarker Activity (AID 2283085). Put shortly:
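Primary human vascular co-culture of HUVEC and PBMC; TNFa ELISA 24 h after treatment, analysed as increase or decrease relative to DMSO control.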

Read-out in experiment [5]: CD38, CD38 (gene 952)
Put plainly: BSK_SAg_CD38: BioMAP Diversity Plus: SAg Assay for CD38 Biomarker Activity (AID 2283087). The procedure, abridged: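 Fluorescence ELISA of cell-surface CD38 served as the read-out, with either increase or decrease fitted against DMSO controls. Cells were a human umbilical vein endothelium plus PBMC co-culture under SEB/TSST-1 stimulation, measured 24 h after dosing.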

Read-out in experiment [6]: CD40, CD40 (gene 958)
Put plainly: BSK_SAg_CD40: BioMAP Diversity Plus: SAg Assay for CD40 Biomarker Activity (AID 2283088). The procedure, abridged:
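HUVEC/PBMC co-culture, 24 h post-dose; CD40 by ELISA, fluorescence intensity; bidirectional fit vs DMSO negative control.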

Read-out in experiment [7]: CD69, CD69 (gene 969)
Put plainly: BSK_SAg_CD69: BioMAP Diversity Plus: SAg Assay for CD69 Biomarker Activity (AID 2283089).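 On AC50: cell surface CD69 protein quantified by ELISA with fluorescence detection.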 The procedure, abridged: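 Primary human vascular co-culture (umbilical vein endothelium with peripheral blood mononuclear cells) exposed to test chemical for 24 h. CD69 levels quantified by fluorescence ELISA; DMSO served as negative control for bidirectional fitting.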

Read-out in experiment [8]: Monocyte Chemoattractant Protein-1 (MCP1), CCL2 (gene 6347)
Put plainly: BSK_SAg_MCP1: BioMAP Diversity Plus: SAg Assay for Monocyte Chemoattractant Protein-1 (MCP1) Biomarker Activity (AID 2283090). Put shortly:
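MCP-1 levels in the endothelial–PBMC SAg co-culture were quantified by ELISA at 24 h post-dosing; both increases and decreases versus DMSO scored. Cytotoxicity monitored by SRB total protein in parallel cultures.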

Read-out in experiment [9]: Vascular cell adhesion molecule 1 (VCAM1), VCAM1 (gene 7412)
Put plainly: BSK_LPS_VCAM1: BioMAP Diversity Plus: LPS Assay for Vascular cell adhesion molecule 1 (VCAM1) Biomarker Activity (AID 2283086). Put shortly:
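Primary human vascular co-culture (umbilical vein endothelium plus PBMC) stimulated with LPS received chemical; 24 h later VCAM-1 was read by ELISA. Overt cytotoxicity was assessed by sulforhodamine B staining of parallel cultures at the same time point.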

As usually defined, the AC50 is the concentration at which the activity in the assay is half-maximal.

The structures appear in SMILES notation. Where “and” joins values, the source holds several entries; their conditions need not be identical. Equal values may be shown once. A structure can be active in one record and inactive in another. Calls of active or inactive are those of the source. How the source made its calls: active means hit-call score of the fitted dose curve at least 0.9, where 1 is the maximum; inactive means score below 0.9.

Tumor necrosis factor (Homo sapiens), sequence (P01375 whole entry, looked up): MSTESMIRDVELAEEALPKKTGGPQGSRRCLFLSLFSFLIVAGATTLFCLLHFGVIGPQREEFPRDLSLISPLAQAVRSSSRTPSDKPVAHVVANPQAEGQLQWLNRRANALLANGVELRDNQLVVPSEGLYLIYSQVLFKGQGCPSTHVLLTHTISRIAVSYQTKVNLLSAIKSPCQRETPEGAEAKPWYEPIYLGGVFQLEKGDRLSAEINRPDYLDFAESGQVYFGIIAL

Take `OC(O)C(F)(F)C(F)(F)F`: the outcome in experiment [1], in [2], in experiment [3], in experiment [4], in experiment [5] and in experiment [6] was inactive. In addition, the outcome in experiment [7] and in experiment [8] was inactive.
On to `OCCCC(F)(F)C(F)(F)C(F)(F)C(F)(F)C(F)(F)C(F)(F)C(F)(F)C(F)(F)F`, for which the AC50 is 29.9 µM (active) and 44.8 µM (active) in [1]; 44.2 µM (active) and 22.5 µM (active) in experiment [3]; 29.7 µM (active) and 19.9 µM (active) in [4]; 44.8 µM (active) and 26 µM (active) in [5]; 43.8 µM (active) and 45.5 µM (active) in experiment [6]; 45.5 µM (active) and 46.7 µM (active) in experiment [7]. Besides, the AC50 in experiment [8] is 23.2 µM (active) and 51.9 µM (active). Moreover, the result in experiment [2] was inactive.
Regarding `CC(C)CCCC(C)CCO` (configuration not stated), the outcome in experiment [1], in experiment [2], in [3], in experiment [4], in [9] and in experiment [5] was inactive. The outcome in experiment [6], in experiment [7] and in experiment [8] was inactive.
Consider `C[C@]12CC[C@H]3C(=CCc4cc(O)ccc43)[C@@H]1CCC2=O`, for which the outcome in experiment [1], in [2], in experiment [3], in experiment [4], in [5] and in experiment [6] was inactive. Also, the outcome in experiment [7] and in experiment [8] was inactive.
Take `O=C1c2c(O)ccc(Nc3ccc(CCO)cc3)c2C(=O)c2c([N+](=O)[O-])ccc(O)c21`: the AC50 in experiment [1] is 20 µM (active); in experiment [2], 29.4 µM (active); in experiment [3] it was 7.53 µM (active); in [5], 20 µM (active); in experiment [6], 25.9 µM (active); in experiment [7], 14.2 µM (active). For the same compound, the result in experiment [4] and in experiment [8] was inactive.
With `O=C(O)C(F)(F)C(F)(F)C(F)(F)C(F)(F)C(F)(F)C(F)(F)C(F)F`, the result in [1], in [2], in experiment [3], in [4], in [5] and in experiment [6] was inactive. Further, the outcome in experiment [7] and in experiment [8] was inactive.
`O=S(=O)(O)CCC(F)(F)C(F)(F)C(F)(F)C(F)(F)F`: the result in experiment [1], in experiment [2], in experiment [3], in experiment [4], in experiment [9] and in experiment [5] was inactive. For the same compound, the result in [6], in experiment [7] and in experiment [8] was inactive.
Consider `CC1=CC2C3C=CC(C3)C2C1C` (configuration not stated), for which the outcome in [1], in [2], in [3], in experiment [5], in experiment [6] and in [7] was inactive. Also, the result in [8] was inactive. Besides, the AC50 in experiment [4] is 31.3 µM (active).
For `C=CC(=O)OCCC(F)(F)C(F)(F)C(F)(F)C(F)(F)F`, the result in experiment [1], in experiment [2], in [3] and in [4] was inactive. Besides, the AC50 was 47.8 µM (active) and 30 µM (active) in [5]; 30 µM (active) in experiment [6]; 28 µM (active) and 30.9 µM (active) in experiment [7]; 19.4 µM (active) and 14.4 µM (active) in experiment [8].
Consider `CC(C)(C)c1cc(CCC(=O)NCCCCCCNC(=O)CCc2cc(C(C)(C)C)c(O)c(C(C)(C)C)c2)cc(C(C)(C)C)c1O`, for which the result in experiment [1], in [2], in experiment [3], in experiment [4], in experiment [9] and in experiment [5] was inactive. Moreover, the outcome in experiment [6], in experiment [7] and in experiment [8] was inactive.
Regarding `NC(O)(C(F)(F)F)C(F)(F)F`, the outcome in experiment [1], in experiment [2], in [3], in [4], in [5] and in experiment [6] was inactive. Moreover, the result in [7] and in experiment [8] was inactive.
As to `O=S(=O)(Cl)C(F)(F)C(F)(F)C(F)(F)C(F)(F)C(F)(F)C(F)(F)C(F)(F)C(F)(F)F`, the outcome in experiment [1], in experiment [3], in experiment [4], in [5], in experiment [6] and in experiment [7] was inactive. Besides, the outcome in [8] was inactive. For the same compound, the AC50 is 46.8 µM (active) and 42.8 µM (active) in [2]; 15 µM (active) in experiment [7].
With `O=C(O)C(F)(F)C(F)(F)C(F)(F)OC(F)(F)F`, the outcome in [1], in experiment [2], in [3], in experiment [4], in experiment [9] and in experiment [5] was inactive. The result in experiment [6], in [7] and in experiment [8] was inactive.
As for `FC(F)(F)C(F)(F)C(F)(F)CC1CO1` (configuration not stated), the outcome in experiment [1], in experiment [2], in experiment [3], in experiment [4], in [9] and in experiment [5] was inactive. Also, the outcome in experiment [6], in experiment [7] and in [8] was inactive.
On to `CCN=C1C=CC(=C(c2ccc(N(CC)CC)cc2)c2ccc(N(CC)CC)cc2)c2ccccc21`, for which the AC50 in [1] is 261 nM (active) and 1.13 µM (active); in [2], 3.95 µM (active) and 2.66 µM (active); in experiment [3] it was 1.72 µM (active) and 1.53 µM (active); in experiment [4], 501 nM (active) and 519 nM (active); in experiment [5], 713 nM (active) and 470 nM (active); in experiment [6], 1.69 µM (active) and 1.51 µM (active). Moreover, the AC50 is 1.34 µM (active) and 765 nM (active) in [7]; 762 nM (active) and 1.25 µM (active) in experiment [8].
On to `Cc1cc(O)c(C(C)(C)C)cc1C(C)(C)C`, for which the AC50 is 9.04 µM (active) in [1]; 5.29 µM (active) in experiment [3]; 9.79 µM (active) in experiment [4]; 5.9 µM (active) in [9]; 10.1 µM (active) in experiment [5]; 5.09 µM (active) in experiment [6]. The AC50 in experiment [7] is 5.18 µM (active); in experiment [8] it was 7.3 µM (active). Besides, the outcome in experiment [2] was inactive.
Turning to `NC(=O)C(F)(F)C(F)(F)C(F)(F)C(F)F`, the result in experiment [1], in experiment [2], in experiment [3], in experiment [4], in experiment [9] and in [5] was inactive. Moreover, the result in [6], in [7] and in experiment [8] was inactive.
With `C[Si](Cl)(Cl)CCC(F)(F)C(F)(F)C(F)(F)C(F)(F)C(F)(F)C(F)(F)F`, the result in experiment [1], in experiment [2], in experiment [3], in experiment [4], in experiment [5] and in [6] was inactive. Further, the result in [7] and in [8] was inactive.
